PubChem BioAssay (NCATS)
Records with an inconclusive call do not appear. Calls of active or inactive are those of the source. The call rests on the fitted dose curve; in most records, active means well fitted curve in the direction sought with a large enough effect; inconclusive means small, poorly fitted or top-dose-only effect, or another doubt; inactive means no such curve, though single readings can be large; an effect the other way counts as inactive or inconclusive. Where a SMILES comes first, the peptide text is derived from it. Bridges are numbered along the chain shown (N, C = ends). [ ]: non-standard residue; d: D form. NMeY = CN[CH](Cc1ccc(O)cc1)C(=O)O

Key:
[1] = test system: NIH3T3; assay: qHTS assay to identify novel small-molecules to repurpose for Merkel cell carcinoma treatment (AID 1296009); details: MCC and control cell lines, CellTiter-Glo viability, 72 h; at 44.8 µM (top of the series) unless noted; further: nearly all actives have a fitted effect of over 60% in size
Method in brief: (§1)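 Dose-response viability screen; 72 hr exposure at 37 degree celsius; CellTiter-Glo added, 10 min room temperature, luminescence read; RLUs scaled between no-cell and DMSO wells.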

[2] = test system: C33A; assay: Primary qHTS to identify gynecologic anti-cancer compounds using libraries of approved drugs and bioactive compounds (AID 1345084); details: Gynecologic cancer cell panel viability, ATPlite luminescence, 48 h; series mostly up to 57.5 µM; further: nearly all actives have a fitted effect of over 55% in size
Method in brief: (§2)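 Measured: luminescence after ATPlite addition (15 min, RT). Exposure: 48 h, 37 C, 5% CO2.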

[3] = test system: CAOV3; assay: as above; details: Gynecologic cancer cell panel viability, ATPlite luminescence, 48 h; series mostly up to 57.5 µM
Method in brief: as §2

[4] = test system: CASKI; assay: as above; details: Gynecologic cancer cell panel viability, ATPlite luminescence, 48 h; series mostly up to 57.5 µM
Method in brief: as §2

[5] = test system: Es-2; assay: as above; details: Gynecologic cancer cell panel viability, ATPlite luminescence, 48 h; series mostly up to 57.5 µM
Method in brief: as §2

[6] = test system: HeLa; assay: as above; details: Gynecologic cancer cell panel viability, ATPlite luminescence, 48 h; series mostly up to 57.5 µM
Method in brief: as §2

[7] = test system: Hek293T; assay: as above; details: Gynecologic cancer cell panel viability, ATPlite luminescence, 48 h, control line for the selectivity index; series mostly up to 57.5 µM
Method in brief: as §2

[8] = test system: JEG-3; assay: as above; details: Gynecologic cancer cell panel viability, ATPlite luminescence, 48 h; series mostly up to 57.5 µM
Method in brief: as §2

[9] = test system: OV90; assay: as above; details: Gynecologic cancer cell panel viability, ATPlite luminescence, 48 h; series mostly up to 57.5 µM
Method in brief: as §2

[10] = test system: PA-1; assay: as above; details: Gynecologic cancer cell panel viability, ATPlite luminescence, 48 h; series mostly up to 57.5 µM
Method in brief: as §2

[11] = test system: SKOV3; assay: as above; details: Gynecologic cancer cell panel viability, ATPlite luminescence, 48 h; series mostly up to 57.5 µM
Method in brief: as §2

[12] = test system: Tov-21-G; assay: as above; details: Gynecologic cancer cell panel viability, ATPlite luminescence, 48 h; series mostly up to 57.5 µM
Method in brief: as §2

[13] = test system: Tov112D; assay: as above; details: Gynecologic cancer cell panel viability, ATPlite luminescence, 48 h; series mostly up to 57.5 µM
Method in brief: as §2

[14] = test system: MKL-2; assay: qHTS assay to identify novel small-molecules to repurpose for Merkel cell carcinoma treatment (AID 1296009); details: MCC and control cell lines, CellTiter-Glo viability, 72 h; series mostly up to 46 µM; further: nearly all actives have a fitted effect of over 60% in size
Method in brief: as §1

[15] = test system: UISO; assay: as above; details: MCC and control cell lines, CellTiter-Glo viability, 72 h; series mostly up to 46 µM
Method in brief: as §1

[16] = test system: WaGa; assay: as above; details: MCC and control cell lines, CellTiter-Glo viability, 72 h; series mostly up to 46 µM
Method in brief: as §1
On the % scale 0 is the no-effect control and ±100 the full control effect.

Nc1nc2c(ncn2[C@@H]2O[C@H](CO)[C@@H](O)[C@H]2O)c(=O)[nH]1
inactive: outcome [1] | Potency [2] | Potency [3] | Potency [4] | Potency [5] | Potency [6] | Potency [7] | Potency [8] | Potency [9] | Potency [10] | Potency [11] | Potency [12] | Potency [13]

CCC(C(=O)O)c1ccc(N2Cc3ccccc3C2=O)cc1 (configuration not stated)
inactive: Potency [14] | Potency [15] | Potency [16] | Potency [2] | Potency [3] | Potency [4] | Potency [5] | Potency [6] | Potency [7] | Potency [8] | Potency [10] | Potency [11] | Potency [12] | Potency [13]

COc1cc(Nc2nc3ccccc3nc2NS(=O)(=O)c2ccc(NC(=O)c3ccc(OC)c(C)c3)cc2)cc(OC)c1
inactive: outcome [1] | Potency [2] | Potency [3] | Potency [4] | Potency [5] | Potency [6] | Potency [7] | Potency [8] | Potency [9] | Potency [10] | Potency [11] | Potency [12] | Potency [13]

CC(=O)N[C@@H](C(=O)O[C@H]1CCC(C)(C)[C@@H]2CCC3=C(COC3=O)[C@@]12C)C(C)C
inactive: outcome [1] | Potency [2] | Potency [3] | Potency [4] | Potency [5] | Potency [6] | Potency [7] | Potency [8] | Potency [9] | Potency [10] | Potency [11] | Potency [12] | Potency [13]

C[C@H](NC(c1cccc2[nH]c(=O)c(=O)[nH]c12)P(=O)(O)O)c1ccc(Br)cc1 (some centres not stated)
inactive: outcome [1] | Potency [2] | Potency [3] | Potency [4] | Potency [5] | Potency [6] | Potency [7] | Potency [8] | Potency [9] | Potency [10] | Potency [11] | Potency [12] | Potency [13]

CCC(C)C1NC(=O)C2CCCN2C(=O)C(NC(C)=O)C(C)OC(=O)C(Cc2ccc(OC)cc2)N(C)C(=O)C2CCCN2C(=O)C(C(C)C)NC1=O (configuration not stated) (Ac-TPIVP[NMeY](Me); ester 1-C; configuration not given here)
inactive: outcome [1] inactive [at 17.4 µM] | Potency [2] | Potency [3] | Potency [4] | Potency [5] | Potency [6] | Potency [7] | Potency [8] | Potency [9] | Potency [10] | Potency [11] | Potency [12] | Potency [13]

C=C(C)C1CCC2(C(=O)O[C@@H]3O[C@H](CO[C@@H]4O[C@H](CO)[C@@H](O)[C@H](O)[C@H]4O)[C@@H](O)[C@H](O[C@@H]4O[C@@H](C)[C@H](O)[C@@H](O)[C@H]4O)[C@H]3O)CCC3(C(=O)O)C(CCC4C5(C)CCC(O)C(C)(C)C5CCC43C)C12 (some centres not stated)
inactive: outcome [1] inactive [at 9.27 µM] | activity change, negative = cytotoxicity [2] -9.37% [at 11.6 µM] | activity change, negative = cytotoxicity [3] -3.74% [at 11.6 µM] | activity change, negative = cytotoxicity [4] 13.9% [at 11.6 µM] | activity change, negative = cytotoxicity [5] 1.26% [at 11.6 µM] | activity change, negative = cytotoxicity [6] -0.105% [at 11.6 µM] | activity change, negative = cytotoxicity [7] -3.68% [at 11.6 µM] | activity change, negative = cytotoxicity [8] 18.7% [at 11.6 µM] | activity change, negative = cytotoxicity [9] 15.5% [at 11.6 µM] | activity change, negative = cytotoxicity [10] -1.76% [at 11.6 µM] | activity change, negative = cytotoxicity [11] -5.29% [at 11.6 µM] | activity change, negative = cytotoxicity [12] 9.18% [at 11.6 µM] | activity change, negative = cytotoxicity [13] 11.4% [at 11.6 µM]

CC(C)C[C@H](CC(=O)NO)C(=O)N[C@H](C(=O)N[C@@H](C)C(=O)NCCN)C(C)(C)C
inactive: outcome [1] inactive [at 9.27 µM] | activity change, negative = cytotoxicity [2] 18.9% [at 11.6 µM] | activity change, negative = cytotoxicity [3] 17.3% [at 11.6 µM] | activity change, negative = cytotoxicity [4] 5.02% [at 11.6 µM] | activity change, negative = cytotoxicity [5] 10.1% [at 11.6 µM] | activity change, negative = cytotoxicity [6] 11.1% [at 11.6 µM] | activity change, negative = cytotoxicity [7] 15.9% [at 11.6 µM] | activity change, negative = cytotoxicity [8] 0.977% [at 11.6 µM] | activity change, negative = cytotoxicity [9] 19.6% [at 11.6 µM] | activity change, negative = cytotoxicity [10] 8.02% [at 11.6 µM] | activity change, negative = cytotoxicity [11] 0% [at 11.6 µM] | activity change, negative = cytotoxicity [12] 7.8% [at 11.6 µM] | activity change, negative = cytotoxicity [13] -2.79% [at 11.6 µM]

O=C(/C=C/c1ccccc1)OC[C@]12O[C@H]1[C@@H](O)[C@@H]1C=CO[C@@H](O[C@@H]3O[C@H](CO)[C@@H](O)[C@H](O)[C@H]3O)[C@@H]12
inactive: outcome [1] inactive [at 17.4 µM] | Potency [2] | Potency [3] | Potency [4] | Potency [5] | Potency [6] | Potency [7] | Potency [8] | Potency [9] | Potency [10] | Potency [11] | Potency [12] | Potency [13]

COC(=O)CC(O)CC(O)/C=C/c1c(C)ccc2c1C(O)CC(C)C2 (configuration not stated)
inactive: outcome [1] | Potency [2] | Potency [3] | Potency [4] | Potency [5] | Potency [6] | Potency [7] | Potency [8] | Potency [9] | Potency [10] | Potency [11] | Potency [12] | Potency [13]

C[C@@H]1O[C@@H](O[C@H]2[C@H](OC(=O)[C@]34CCC(C)(C)C[C@H]3C3=CCC5[C@@]6(C)C[C@H](O)[C@H](O[C@@H]7O[C@H](CO)[C@@H](O)[C@H](O)[C@H]7O)[C@@](C)(CO)C6[C@H](O)C[C@@]5(C)[C@]3(C)C[C@H]4O)OC[C@H](O)[C@@H]2O)[C@H](O)[C@H](O)[C@H]1O[C@@H]1OC[C@@H](O)[C@H](O[C@H]2OC[C@](O)(CO)[C@H]2O)[C@H]1O (some centres not stated)
inactive: outcome [1] inactive [at 9.27 µM] | activity change, negative = cytotoxicity [2] 6.39% [at 6.55 µM] | activity change, negative = cytotoxicity [3] 27.3% [at 6.55 µM] | activity change, negative = cytotoxicity [4] -4.03% [at 6.55 µM] | activity change, negative = cytotoxicity [5] 1.52% [at 6.55 µM] | activity change, negative = cytotoxicity [6] 19.6% [at 6.55 µM] | activity change, negative = cytotoxicity [7] -3.35% [at 6.55 µM] | activity change, negative = cytotoxicity [8] 13.7% [at 6.55 µM] | activity change, negative = cytotoxicity [9] -6.86% [at 6.55 µM] | activity change, negative = cytotoxicity [10] 24.7% [at 6.55 µM] | activity change, negative = cytotoxicity [11] 19.1% [at 6.55 µM] | activity change, negative = cytotoxicity [12] 8.26% [at 6.55 µM] | activity change, negative = cytotoxicity [13] 8.3% [at 6.55 µM]

O=C(O)c1ccccc1NCCc1ccccc1
inactive: Potency [14] | Potency [15] | Potency [16] | Potency [2] | Potency [4] | Potency [5] | Potency [6] | Potency [7] | Potency [8] | Potency [10] | Potency [11] | Potency [12] | Potency [13]
